Sampled rows, rich in hits. Any-hit rate of the full collection: about 1.7%.
MT1-MMP txn act: activates MT1-MMP transcription. HT1080 MT1-MMP promoter luciferase reporter, luminescence, overnight; hits give high values. activation factor at 10 µM. 86,000 compounds, 0.16% hits;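 active = activation factor of at least 2 for MT1-MMP transcription at 10 µM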
Measles CPE: protection of cells from measles virus. Measles virus-infected cells, CPE protection, absorbance. protection (pct of control), % at 4 µM. 140,000 compounds, 1.5% hits. AID 841; in the data active = protection mostly above about 24%, no sharp cut-off; inactive = mostly below about 26%
Smad3 inh: inhibitors of human Smad3 transcription factor binding. P84022. TR-FRET Smad3/Dy647-FoxH1 peptide binding, europium anti-His. inhibition, % at 25 µM. 88,000 compounds, 0.29% hits. AID 630;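 active = compounds that reduce the energy-transfer binding signal between the protein and its labelled peptide by more than half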;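 note: 0% = Smad3 plus labelled peptide maximal FRET and 100% = peptide-only background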
Target sequence (P84022 whole entry, looked up): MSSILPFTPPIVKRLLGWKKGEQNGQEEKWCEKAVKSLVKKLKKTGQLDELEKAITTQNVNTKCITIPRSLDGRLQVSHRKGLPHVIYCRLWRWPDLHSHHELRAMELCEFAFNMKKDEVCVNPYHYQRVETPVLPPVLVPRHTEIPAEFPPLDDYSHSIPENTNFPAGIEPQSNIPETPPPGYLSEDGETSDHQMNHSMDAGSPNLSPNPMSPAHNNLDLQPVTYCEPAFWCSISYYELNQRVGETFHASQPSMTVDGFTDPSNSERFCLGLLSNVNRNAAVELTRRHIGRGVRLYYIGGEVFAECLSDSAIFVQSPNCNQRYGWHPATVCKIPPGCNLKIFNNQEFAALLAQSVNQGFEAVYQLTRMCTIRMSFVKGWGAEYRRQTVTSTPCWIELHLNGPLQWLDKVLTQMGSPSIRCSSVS
* = called active by the depositor; . = not tested or not shown.

SMILES	MT1-MMP txn act	Measles CPE	Smad3 inh
COC(=O)c1c(NC(=O)CCCC(=O)O)sc2c1CCC2	2.1*	11	6
COc1ccc2c3c(cccc13)C(=O)N(O)C2=O	.	2	.
O=C(O)[C@H]1Cc2c([nH]c3ccccc23)[C@@H](CCCCO)N1	.	.	1
CCc1nnc(NC(=O)C2Cc3ccccc3CN2S(=O)(=O)c2c(C)c(C)cc(C)c2C)s1 (stereo not given)	.	13	.
Cc1nnc(N2C(=O)c3cccc4cccc(c34)C2=O)s1	1	27	2
O=C(NCCc1ccccc1)c1cc(S(=O)(=O)N2CCOCC2)ccc1F	.	18	.
NCC#CC(CCc1ccccc1)OCc1ccccc1 (stereo not given)	1.1	.	.
Cc1ccc(C2=NC3(CCCCC3)N=C2SCC(=O)Nc2ccc3c(c2)OCCO3)cc1	.	5	.
COC(=O)c1c(NC(=O)CSc2nc3nc(C)cc(C)n3n2)sc(C)c1C	.	25	.
O=C(CN1CCN(c2ccccc2)CC1)Nc1ccccc1C(F)(F)F	1	32*	5
Cc1nn(Cc2c(Cl)cccc2Cl)c(C)c1NC(=O)c1cc(C(C)C)on1	1.3	52*	1
COc1ccc(CCNC(=O)CN(C)S(=O)(=O)c2cccs2)cc1OC	.	36*	4
Cc1nc2ccccc2nc(C)c1=NOCc1ccccc1Cl	.	9	.
O=C(NC(Cc1c[nH]c2ccccc12)C(=O)Nc1ccc(OC(F)(F)F)cc1)c1cccs1 (stereo not given)	.	52*	.
Clc1cc(Cl)c2nc(N3CCCCC3)sc2c1	2.1*	10	5
CC1CN(C(=O)CSc2nc(-c3ccccc3)cs2)CC(C)O1 (stereo not given)	.	22	4
CCOC(=O)c1c(C)[nH]c(C(=O)N/N=C\c2ccccc2Cl)c1C	.	6	.
Cc1cc(-c2cc(N)n(-c3ccccc3)n2)c(C)n1C1CCCC1	2*	7	-3
Cc1[nH]c(N)nc(=S)c1CCC(=O)O	.	.	21
CCn1ncc(Br)c1C(=O)Nc1ccccc1C(=O)OC	1.3	.	1
COc1ccnc(Oc2ccc(F)cc2)c1C(=O)N/C=N/OCc1ccc(Cl)cc1Cl	.	29*	.
CC1=C(C(=O)OCC(Br)(Br)Br)C(c2cccc3ccccc23)NC(=O)N1CCCC(=O)O (stereo not given)	1.1	.	.
CSc1nc2c(c(=O)n1-c1ccc(C)cc1)SCC2	1.3	8	1
COc1ccc([N+](=O)[O-])cc1NC(=O)C(C)c1ccccc1 (stereo not given)	.	29	.
CCOc1ccccc1NC(=S)NCc1ccco1	1	48	11
SMILES	MT1-MMP txn act	Measles CPE	Smad3 inh
S=C(Nc1ccccc1)Nc1ccccc1C#Cc1ccccc1	1.1	.	.
Cc1nc(SCC(=O)Nc2c(C)nn(C)c2C)c2cnn(-c3ccccc3)c2n1	1	48*	3
Cc1ccccc1-c1noc(-c2ccc(Cl)cc2)n1	2.1*	27	-8
O=C(c1ccco1)N(CCC(c1ccccc1)c1ccco1)Cc1ccc(F)cc1 (stereo not given)	.	37*	.
CCc1nc(Nc2ccncc2)c2oc3ccccc3c2n1	0.8	3	7
O=C(Nc1ccc(O)c(-c2nc3ccccc3o2)c1)C1(c2ccc(Br)cc2)CCCC1	.	9	.
O=C(c1ccco1)n1nc(-c2ccc(Cl)cc2)nc1NCc1ccco1	1.4	2	13
CC(C)NC(=O)c1ccc(COCC(F)(F)C(F)F)cc1	1	12	65*
COc1ccccc1NC(=O)c1ccc(NC(=O)COC(=O)C2(C)CC2(Cl)Cl)cc1 (stereo not given)	.	22	.
O=C(Nc1nc(-c2ccc(Cl)s2)cs1)c1ccncc1	1.1	58*	.
CSc1ccc(NC(=O)[C@H]2CCCC[C@@H]2C(=O)O)cc1	.	.	-6
CCCCCNc1c(C(=O)OCC)c(=O)[nH]c2ccccc12	1	36*	-3
CCOC(=O)C1Cc2ccccc2CN1 (stereo not given)	1.1	2	14
CCCCCCNC(=O)C(C#N)c1nc2ccccc2nc1N1CCOCC1 (stereo not given)	1.1	47*	26
Cc1ccnc(NS(=O)(=O)c2ccc(N=[N+]=[N-])cc2)n1	.	.	-5
O=C(CSc1nnc(-c2cccnc2)o1)Oc1ccccc1	1.1	44*	.
COc1cc([N+](=O)[O-])ccc1NC(=S)Nc1cc(C(=O)OC(C)C)cc(C(=O)OC(C)C)c1	.	5	.
C[C@@H](C(=O)Nc1ccc2ccccc2c1)[C@@H]1C[C@@]1(C)[C@@H](NC(=O)Oc1ccc(F)cc1)c1ccccc1	1.2	.	.
CC1=CC(C)C2COC(c3ccc[n+](C)c3)C1C2C (stereo not given)	.	58*	.
O=C(NCc1ccc2c(c1)OCO2)c1cccs1	1.2	20	-3
CC(CN1CCOCC1)OC(=O)c1cccc(Br)c1 (stereo not given)	1.1	1	7

Screens (PubChem)
